Measurements reported in PubChem BioAssay (NCI).
Compounds without any hit were thinned out: in the full panel of roughly 83,000, 20% have a hit.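 Note: values are percent growth. 100 is the growth of untreated cells, values between 100 and 0 indicate rising inhibition; between -100 and 0 indicates cell death.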 Unmarked numbers belong to inactive results. The source made the active and inactive calls. Rule for the calls: active = growth percent below 10; inactive = the rest.

system: HL-60(TB) leukemia; experiment: NCI-60 one-dose screen, 48 h (100 = growth as untreated, 0 = no growth, -100 = all killed); conditions: 10 µM unless noted

SMILES | growth
Clc1cccc(-c2nc(-c3cccs3)no2)c1 | 98.4%
COCCOc1cc2ncnc(N3CCN(c4ncc(S(=O)(=O)N5CCCCC5)cn4)CC3)c2cc1OCCOC | 100%
O=c1c(/C=C/c2c(O)ccc3ccccc23)nnc2sc(-c3cccc([N+](=O)[O-])c3)nn12 | 11.2%
NS(=O)(=O)c1ccc(Cn2c(SCC(=O)N/N=C/c3ccccc3O)nc3ccccc3c2=O)cc1 | 40.9%
N#CC1=C(N)Oc2c(ccc3ccccc23)C1c1cccs1 (stereo not given) | -29.6% (active)
O=C1OCC2=C1C(c1cccc(C(F)(F)F)c1)c1cc3c(cc1N2CCO)OCCO3 (stereo not given) | -29.5% (active)
CCC(C)(C)c1ccc(OCCCCCCN2CCNCC2)cc1 | -17.4% (active)
Cn1cc(-c2ccc3cc(-c4ccc(CC(=O)Nc5cc(C(C)(C)C)nn5C)cc4)cnc3c2)cn1 | 25.2%
Brc1ccc(-c2nnc3c4[nH]ccc4ncn23)cc1 | 100%
NCCCNc1nc2ccccc2c2c(=O)c3cc(Cl)ccc3sc12 | -56.8% (active)
COc1ccc(NC(=O)c2sc3c(=O)[nH]c(C(F)(F)F)nc3c2C)cc1 | 106%
COc1ccc(C2=NN(C(N)=S)C(c3ccc4c(c3)OCO4)C2)cc1 (stereo not given) | 30.4%
O=C(O)c1cn(C2CC2)c2cc(N3CCN(Cc4ccc5ccccc5c4O)CC3)c(F)cc2c1=O | 69.7%
Cc1ccc(-c2noc(C)n2)cc1 | 100%
COc1cccc(C(Cc2ccccc2)Nc2ccccc2)c1OC (stereo not given) | 96.3%
